Compound activity deposited in PubChem BioAssay by National Center for Advancing Translational Sciences (NCATS).
LASV entry inh: Lassa virus entry inhibition; Lassa virus pseudotype entry inhibition, cell reporter; Potency, µM (series often up to 37.9 µM), actives largely listed as inhibitors; actives 1.2% (n = 300,000); AID 540256; calls by dose curve; tested in HEK293 cells; also: nearly all actives have a fitted effect of over 50% in size
Cycloheximide cs: affects cycloheximide protein synthesis inhibition readout, counter-screen; AID 2314; max response, %; actives 12% (n = 300,000); cell reporter, cycloheximide protein synthesis inhibition counterscreen; in the data active = max response mostly above about 13%, no sharp cut-off; inactive = mostly below about 14%; also: read at 38.3 µM for the half of the compounds with a filed dose
AMA1 RON2 block: AMA1-RON2 (P. falciparum) interaction inhibition; AlphaScreen AMA1-biotinylated RON2 peptide binding; Potency, µM (series often up to 58.2 µM), hits mostly inhibitors; AID 720542; actives 0.2% (n = 360,000); active = well fitted inhibition curve with a large enough effect; inconclusive = small, poorly fitted or top-dose-only effect; inactive = no such curve, though single readings can be large or run the other way; also: nearly all actives have a fitted effect of over 45% in size
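AMA1 (3D7) with his tag at 25 nM final met compounds first, then biotinylated RON2 peptide at 25 nM; detection used donor plus acceptor beads, 10 µg/mL apiece, read by AlphaScreen after 30 min at room temperature.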
Marburg entry inh: Marburg virus entry inhibition. Marburg virus pseudotyped entry inhibition, cell reporter. Potency, µM (titrated, usually from 37.8 µM), hits mostly inhibitors. actives 1.8% (n = 300,000). AID 540276; calls by dose curve; tested in HEK293 cells
Shiga inhibitor: Shiga toxin inhibition | Vero cells, Shiga toxin protein synthesis inhibition reporter | inhibition, % at 38.7 µM | actives 9.2% (n = 290,000) | AID 2315; in the data active = inhibition mostly above about 28%, no sharp cut-off; inactive = mostly below about 43%
Hits are given with their value; . = inactive; ? = inconclusive; / = not tested or not shown; + = active, no number; [ ] = remark or other dose. The entries come from a sample that favours hits as a whole.

SMILES	LASV entry inh	Cycloheximide cs	AMA1 RON2 block	Marburg entry inh	Shiga inhibitor
COc1ccc(-n2c(=O)c3c4c(sc3n3c(C)nnc23)CCCC4)cc1	/	/	/	.	/
CC(=O)Nc1ccc(C(=O)Nc2nc(-c3cccnc3)cs2)cc1	.	15.4	.	.	.
O=C(Nc1ccno1)Nc1ccc(Cl)cc1Cl	.	10.7	.	.	.
O=c1c(-c2cnn(-c3ccccc3)c2)coc2cc(O)ccc12	?	46.7	.	?	108.2
COC1(C#C[C@@H]2C=C[C@H](OC(C)=O)[C@@H](COC(C)=O)O2)CCCCC1	?	/	/	.	/
N#Cc1ccccc1OCc1nnc(-c2ccccc2Br)o1	?	48	.	?	103
CC(=O)Nc1ccc(NC(=O)CCCSc2nc3ccccc3s2)cc1	.	18.9	.	.	.
CCOC(=O)COc1ccc(CC)cc1C(=O)c1ccn2nc(-c3ccccc3)cc2n1	.	/	/	?	/
Nc1cccc(/C=C/c2ccncc2)c1	/	19.6	.	/	58.7
O=C(NCCSc1c[nH]c2ccccc12)c1ccccc1Cl	.	/	/	.	/
O=C(c1[nH]ncc1-c1cccc(Br)c1)C1CO1 (centres undefined)	?	+	.	?	.
CC(=O)N1CCN(C(=O)CCCNC(=O)c2ccc(Cl)cc2)CC1	/	/	.	/	/
Cc1cccc(-n2ncc3c(Nc4ccc(Oc5ccc(Cl)cc5)cc4)ncnc32)c1	.	/	/	/	/
CCNc1oc(/C=C/c2ccc(OCC)cc2)nc1C#N	/	16	.	/	38
CC1CCCC(C)N1C(=O)COc1ccc(-c2nnco2)cc1 (centres undefined)	.	.	.	.	.
Cc1ccc(C(=O)Nc2ccccc2C(=O)NCc2ccco2)cc1S(=O)(=O)N1CCCCC1	.	31	.	?	52
COc1cccc(N2CCN(CC(=O)C34CC5CC(CC(C5)C3)C4)CC2)c1	.	.	.	.	.
Nc1ccc2c(c1)C(=O)c1ccccc1-2	.	/	.	?	/
COc1cccc(N2CCN(CC(=O)NC3=Nc4ccccc4N=C(C)C3c3ccccc3)CC2)c1 (centres undefined)	?	.	.	?	.
Fc1ccccc1OCCCCN1CCCCC1	/	.	.	/	.
CCOC(=O)c1cccc(C(=O)Nc2nc3ccc(OC)cc3s2)n1	/	.	.	/	38.7
CC(=O)c1ccc(OC(C)C(=O)OCC(=O)NCCc2ccccc2)cc1 (centres undefined)	.	/	.[11.6 µM]	.	/
Cc1ccc(NCCC(=O)c2cccs2)cc1	/	46	.	/	80
CC(C)CC(OC(=O)c1ccco1)C(=O)NC1CCCC1 (centres undefined)	.	.	.	.	.
O=C(C1CC(=O)N(c2ccc3c(c2)OCCO3)C1)N1CCN(S(=O)(=O)c2cccc(F)c2)CC1 (centres undefined)	.	/	.	.	/
SMILES	LASV entry inh	Cycloheximide cs	AMA1 RON2 block	Marburg entry inh	Shiga inhibitor
Cc1csc(NC(=O)c2ccncc2)n1	/	.	.	/	.
O=C(CCn1c(=O)c2cccn2c2cccnc21)NCc1ccc(F)cc1	.	/	/	/	/
O=C(NCc1ccco1)c1ccc(COc2cc(Cl)ccc2Cl)cc1	.	23.9	.[11.6 µM]	.	69.2
Cc1ccc(OCc2ccccc2C)c([N+](=O)[O-])n1	?	40.7	.	.	.
COc1cccc(C(C)(O)c2nc(-c3ccc(F)cc3OC)cs2)c1 (centres undefined)	/	/	.	/	/
CCn1c(/C=C/c2c(C)n(CC)c3ccccc23)nc2ccccc2c1=O	.	.	.	.	.
CCOc1ccccc1C(=O)Nc1ccc2c(c1)C(=O)NC2=O	.	.	.	?	/
O=C(OCc1nnc(-c2ccccc2)o1)C1CCN(S(=O)(=O)c2cccs2)CC1	.	.	.	.	.
O=[S+]1([O-])N[C@@H]2Cc3ccccc3[C@@H]2Oc2cc(Br)ccc21	.	/	/	/	/
Nc1ccc(C(=O)O)cc1[N+](=O)[O-]	.	.	.	.	.
CCN1C(=O)/C(=C\N2CCCCCC2)SC1=S	?	15.1	.	.	.
CC(NC(=O)c1ccccc1NC(=O)c1ccco1)C(=O)O (centres undefined)	.	76.2	.	?	138.4
CCOC(=O)c1cnc(-n2nc(C)cc2C)nc1NNc1ncc(-c2ccccc2)cn1	?	.	.	11µM	.
COc1cccc(NC(=O)Nc2cnccn2)c1	.	20	.	.	.
O=C(Nc1ccn(Cc2ccccc2F)n1)c1ccc(COc2ccc(Br)cc2)cc1	.	.	.	7.3µM	.
Cc1cc(NC(=O)c2ccc(Br)o2)cc(-c2nc3ccccc3o2)c1O	.	/	/	.	/
CCOC(=O)C1=C(CS(=O)(=O)c2c(C)cc(C)cc2C)NC(=O)NC1c1cccc(OC)c1 (centres undefined)	.	/	/	.	/
Cc1ccc(SC[C@H](CC(C)C)N2CCN(C)CCC2=O)cc1	/	38	.	/	84
Cc1nc2cc(-c3sccc3-n3cccc3)nn2c(C)c1C	.	34	.	?	60
CC(O)C(=O)N/N=C/c1cccc(Cl)c1Cl (centres undefined)	.	20	.	.	.
CCN1CCN(S(=O)(=O)c2ccc(Cl)c(C(=O)N(C)Cc3ccco3)c2)CC1	.	/	.	.	/
c1cc(C2OCCO2)cs1	/	/	.	/	/
Cc1ccc(-c2cn(-c3ccccc3)c(SCC(=O)NC3CCS(=O)(=O)C3)n2)cc1C (centres undefined)	.	53	.	?	+
O=C(CC(c1cccs1)S(=O)(=O)c1ccccc1)c1ccc(F)cc1 (centres undefined)	.	51.9	.	.	33.1
O=C(/C=C/c1ccccc1)Nc1ncn[nH]1	?	26	.	?	.
SMILES	LASV entry inh	Cycloheximide cs	AMA1 RON2 block	Marburg entry inh	Shiga inhibitor
C/C(=N\NC(=O)c1ccncc1)c1ccc(NC(=O)c2ccc(Cl)cc2)cc1	/	57	.	/	97
CC(Cl)C(=O)NN=C(c1ccccc1)c1ccccc1 (centres undefined)	/	15.6	.	/	.
Nc1nc(-c2ccco2)nn1C(=O)CCc1ccccc1	.	.	.	.	.
COc1cccc2[nH]c(C(=O)NCC3CCCO3)cc12 (centres undefined)	/	.	.	/	.
COc1ccc(C(=O)NCCNC(=O)c2ccc(OC)cc2)cc1	.	/	.	.	/
Cc1cccc(-c2nc3nc(C)cc(NC(C)c4ccccc4)n3n2)c1 (centres undefined)	.	/	/	/	/
CC(=O)c1cccc(NC(=O)c2ccc3c(c2)CCN3S(=O)(=O)c2ccccc2)c1	?	24	.	.	.
CCN(CC)CCN(Cc1cc2cc3c(cc2[nH]c1=O)OCCO3)C(=S)NCC(C)C	?	.	.	11µM	.
COc1ccccc1O	/	.	.	/	.
O=C(Nc1ccc2c(c1)OCO2)C1Cc2c(-c3ccc4c(c3)OCO4)ccnc2O1 (centres undefined)	/	/	.	/	/
CCc1ccccc1NC(=O)c1onc(C)c1Cl	/	.	.	.	.
COc1cc(C(=O)Nc2cccc(C)n2)ccc1OCC(=O)N1CCOCC1	/	/	.	/	/
CCNC(=S)N1CCN(c2cccc(C(F)(F)F)c2)CC1	.	.	.[11.6 µM]	?	.
Cc1ccc(CNC(=O)CSCc2ccc(F)cc2)cc1	?	.	.	?	.
COc1ccc(C(=O)NNC(=O)c2ccccc2[N+](=O)[O-])cc1	.	32.5	.	?	37.5
Cc1cccc(C(=O)NCC2CCCO2)c1 (centres undefined)	.	.	.	?	.
CC(=O)c1ccc(NC(=S)N2CCC(Cc3ccccc3)CC2)cc1	.	17	.	.	.
Clc1ccc(-c2nc3ccccn3c2CN2CCOCC2)cc1	.	21	.	.	25
O=[N+]([O-])c1cc(/C=N\Nc2ccccn2)ccc1Cl	/	.	.	/	.
